The results in this text go back to PubChem BioAssay AID1259415 (National Center for Advancing Translational Sciences (NCATS), 2018).

The structures appear in SMILES notation. The campaign covered roughly 410,000 compounds. About 18,000 (4.4%) were called active. About 7% were inconclusive and are not listed. Cut-off read from the data, not from the text of the source: active = activity change below about -60%; inconclusive = no clear call, values can overlap the other calls; inactive = above about -39%. What follows is part of a selection rich in actives, with near analogues and random picks from the rest.
% is set by controls: 0 for no effect and ±100 for the full control effect.

This assay can be described thus: qHTS Assay for inhibitors of the human cytomegalovirus (HCMV). Particulars: HFF cells, HCMV-luciferase reporter, 72 h; at 57.5 µM; stronger effect = lower value. In outline: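 Compounds were evaluated in HFFs infected with an HCMV luciferase reporter virus (MOI 1 PFU/cell). Luciferase in lysates collected 72 h post infection served as the replication measure.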
Consider `COc1cc(C)ccc1OCCSc1nc2ccc(NC(=O)c3ccc(C)cc3)cc2s1`, for which the activity change, negative = inhibition is 24.3% (inactive).

With `O=c1cc(O)c(-c2cccc(C(F)(F)F)c2)c(Cl)[nH]1`, the activity change, negative = inhibition is -14.8% (inactive).

`O=c1[nH]c(=O)n(CCc2ccc(F)cc2)c(O)c1/C=N/N1CCCCC1`: the activity change, negative = inhibition was -4.21% (inactive).

Take `CCOC(=O)N1CCc2c(sc(NCc3cccc(F)c3)c2C(=O)Nc2ccccc2OCC)C1`: the activity change, negative = inhibition was 30.2% (inactive).

Turning to `CCC(C)N1C(=O)S/C(=C/c2ccc(Sc3nc4ccccc4[nH]3)o2)C1=O` (centres undefined), the activity change, negative = inhibition was -91.5% (active).

Turning to `O=C(NCCS(=O)(=O)N1CCN(c2ccc(F)cc2)CC1)c1ccccc1Br`, the activity change, negative = inhibition is 20.8% (inactive).

Consider `CCN(C(=O)COC(=O)c1cc(NS(=O)(=O)c2ccc(Cl)c([N+](=O)[O-])c2)ccc1O)C1CCCCC1`, for which the activity change, negative = inhibition was -23% (inactive).

As to `Cc1ccc(C(=O)NC23CC4CC(CC(C4)C2)C3)c(Cl)c1`, the activity change, negative = inhibition was 20.9% (inactive).

In the case of `Cc1nc(-c2ccc([N+](=O)[O-])cc2)c(-c2ccccc2)o1`, the activity change, negative = inhibition was -90.1% (active).

As to `CCc1ccc(NC(=O)CN2C(=O)CCSc3ccc(S(=O)(=O)N4CCCC4)cc32)cc1`, the activity change, negative = inhibition was 14.8% (inactive).

`O=C(CCc1nnc2ccc(NCCCN3CCCC3=O)nn12)NCc1ccccc1Cl`: the activity change, negative = inhibition is 0% (active).

Regarding `COc1ccc2c(c1)C(NS(=O)(=O)OCC(Cl)(Cl)Cl)CCC2` (centres undefined), the activity change, negative = inhibition was -21% (inactive).

`CCOc1ccc(S(=O)(=O)c2cn(Cc3ccccc3)c3ccc(OCC)cc3c2=O)cc1`: the activity change, negative = inhibition was -13.1% (inactive).

For `COCCCNC(=O)[C@H]1N2C(=O)c3ccccc3C2SC1(C)C` (some centres undefined), the activity change, negative = inhibition is 36.2% (inactive).

For the molecule `COc1ccc(-n2c(=O)c3sc4ccccc4c3n(CC(=O)Nc3cccc(C)c3)c2=O)cc1`, the activity change, negative = inhibition was 11.4% (inactive).

`Cc1ccc(C(=O)NC(=S)Nc2ccc(N3CCOCC3)cc2)cc1`: the activity change, negative = inhibition was -103% (active).

With `O=C(CSc1nc(C2CC2)nc2ccccc12)Nc1ccc2c(c1)OCCO2`, the activity change, negative = inhibition was -71.4% (active).

On to `CCN(CC)P(=O)(/C(Cl)=C\Nc1c(C)n(C)n(-c2ccccc2)c1=O)N(CC)CC`, for which the activity change, negative = inhibition is 54% (inactive).

Consider `CCC(=O)Nc1cccc(NC(=O)CSc2nnc(-c3ccc(NS(C)(=O)=O)cc3)n2C)c1`, for which the activity change, negative = inhibition is -2.35% (inactive).

Take `Cc1ccc2nc(/C(C#N)=C/c3ccccc3F)[nH]c2c1`: the activity change, negative = inhibition was 206% (inactive).

Regarding `CCN(CC)S(=O)(=O)c1ccc(C(=O)N2CCN(C3=NS(=O)(=O)c4ccccc43)CC2)cc1`, the activity change, negative = inhibition is -15.4% (inactive).

With `CCn1c(SCC(=O)N/N=C/c2ccccc2OCC(=O)O)nnc1-c1ccc(C(C)(C)C)cc1`, the activity change, negative = inhibition is 0% (inactive).

Consider `CCOC(=O)[C@]12CCC=C1N(CCC1=CCCCC1)C(=O)[C@H](CC(=O)NCc1ccc(C)o1)C2`, for which the activity change, negative = inhibition was -0.404% (inactive).

As to `CC(C)Nc1ncnc2c1nnn2Cc1ccccc1`, the activity change, negative = inhibition is 45.3% (inactive).

With `COc1ccc(C2c3c(oc4ccccc4c3=O)C(=O)N2Cc2ccc3c(c2)OCO3)cc1` (centres undefined), the activity change, negative = inhibition was -4.99% (inactive).

Regarding `Cc1ccc(Nc2c(-c3ccc(Cl)cc3)nc3sccn23)c(C)c1`, the activity change, negative = inhibition was -23.6% (inactive).

As to `Cc1ccc(CC(=O)Nc2cccc(C#N)c2)cc1`, the activity change, negative = inhibition is 6.08% (inactive).

With `Nc1c(C(=O)OCC(=O)Nc2ccc(OC(F)F)cc2)[nH]c(=O)[nH]c1=O`, the activity change, negative = inhibition is -34.6% (inactive).

Turning to `CSc1nc(-c2ccccc2)nc(C(Cl)Cl)n1`, the activity change, negative = inhibition is -99.4% (active).

Turning to `Cc1ccc(C)c(N2CCN(S(=O)(=O)c3ccc4c(c3)C(C(C)C)C(=O)N4)CC2)c1` (centres undefined), the activity change, negative = inhibition is -24.7% (inactive).

For the molecule `O=C1CCCCC1C(=O)c1ccccc1` (centres undefined), the activity change, negative = inhibition is 7.64% (inactive).

For `CCOC(=O)c1cc2c(=O)n3ccccc3nc2n(CC2CCCO2)c1=NC(=O)c1ccccc1Br` (centres undefined), the activity change, negative = inhibition is 24.4% (inactive).

For `O=C(Nc1ccc(C(=O)OCc2cc(=O)n3nc(C4CC4)sc3n2)cc1)c1ccc(F)cc1`, the activity change, negative = inhibition is 7.95% (inactive).

Take `CCN1CCN(C(=O)CN(C)S(=O)(=O)c2ccc3ccccc3c2)CC1`: the activity change, negative = inhibition is -9.61% (inactive).

For the molecule `CC(C)CN(Cc1c(O)ccc2c(=O)c(-c3ccccc3)coc12)CC(C)C`, the activity change, negative = inhibition was -72.9% (active).

Consider `CC(C)OC(=O)CN1CCN(c2ccc(Cl)cc2)CC1`, for which the activity change, negative = inhibition is -25.8% (inactive).

For the molecule `O=C(Nc1ccc(N2CCN(C(=O)c3ccccc3)CC2)c(Cl)c1)c1cccnc1`, the activity change, negative = inhibition was -70.9% (active).

Take `Cc1ccc(CNS(=O)(=O)c2ccc(-c3cc(C(F)(F)F)on3)s2)cc1`: the activity change, negative = inhibition is 87.2% (inactive).

Regarding `CCOc1cc(-c2cc(-c3ccc(NC(C)=O)cc3)nc(N)c2C#N)ccc1O`, the activity change, negative = inhibition was -70.4% (active).

For the molecule `CCOc1cccc2sc(N3CCN(C(=O)C4CC4)CC3)nc12`, the activity change, negative = inhibition is -12.2% (inactive).

Turning to `Cc1cc(C)cc(NC(=S)NCCc2c[nH]c3ccccc23)c1`, the activity change, negative = inhibition is -73.6% (active).

For `Cc1noc(C)c1CSCC(=O)N(CCC(C)C)c1c(N)n(Cc2ccccc2)c(=O)[nH]c1=O`, the activity change, negative = inhibition was 4.61% (inactive).

Turning to `CCOc1ccccc1-n1c(SCC(=O)NCc2ccco2)nnc1-c1ccncc1`, the activity change, negative = inhibition is 24.1% (inactive).

For the molecule `COCCNC(=O)CSc1nc(-c2ccccc2)[nH]c1-c1ccc(C)cc1`, the activity change, negative = inhibition is -25.2% (inactive).

In the case of `COc1ccc(-n2c(SCC(N)=O)nc3c(oc4ccccc43)c2=O)cc1`, the activity change, negative = inhibition is -15.1% (inactive).

Turning to `CN(C)CCCn1c(-c2ccc(Cl)cc2)csc1=Nc1ccccc1`, the activity change, negative = inhibition is -19.8% (inactive).

In the case of `COc1cccc(CNCc2c(C(=O)O)n(Cc3ccc(C)cc3)c3cc(C)ccc23)c1OC`, the activity change, negative = inhibition was 3.78% (inactive).

Turning to `O=C(Nc1ccc(N2CCN(C(=O)c3ccccc3)CC2)c(Cl)c1)c1ncn[nH]1`, the activity change, negative = inhibition was -25.4% (inactive).

Turning to `Cc1cc(C)nc(-n2ncc3c2CC(c2ccc(C(C)C)cc2)CC3=O)n1` (centres undefined), the activity change, negative = inhibition is -22.8% (inactive).

Turning to `CC(=O)N/C(=N/c1nc(C)cc(C)n1)Nc1ccc(F)cc1F`, the activity change, negative = inhibition is -32.1% (inactive).

With `Cc1cn(C2C=CC(CO)O2)c(=O)[nH]c1=O` (centres undefined), the activity change, negative = inhibition was -30.1% (inactive).

Turning to `CCOc1ccc(-n2c(C)nc3c(cnn3-c3ccc(C)cc3)c2=O)cc1`, the activity change, negative = inhibition is -26.3% (inactive).

Turning to `Cc1nn2c(NCCN(C)C)c3c(nc2c1-c1ccccc1)CCC3`, the activity change, negative = inhibition is -16.5% (inactive).

`O=C(NCc1ccccc1CN1CCCC1)c1cccc(S(=O)(=O)Nc2ccc(F)cc2)c1`: the activity change, negative = inhibition was 56.8% (inactive).
